Test results as given in ChEMBL document CHEMBL1961873, “Compounds: GSK PKIS; Assays: Nanosyn kinase panel” (2012).
Where “and” joins values, the source holds several entries; their conditions need not be identical. Equal values may be shown once.

Key:
[1] = molecular target: RAF proto-oncogene serine/threonine-protein kinase (Homo sapiens) (UniProt P04049); conditions: at 1 µM;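 also: values are the mean percent inhibition of CRAF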
[2] = molecular target: T1, Interleukin-1 receptor-associated kinase 4 (Homo sapiens) (UniProt Q9NWZ3); conditions: at 0.1 µM
T1 sequence (whole entry): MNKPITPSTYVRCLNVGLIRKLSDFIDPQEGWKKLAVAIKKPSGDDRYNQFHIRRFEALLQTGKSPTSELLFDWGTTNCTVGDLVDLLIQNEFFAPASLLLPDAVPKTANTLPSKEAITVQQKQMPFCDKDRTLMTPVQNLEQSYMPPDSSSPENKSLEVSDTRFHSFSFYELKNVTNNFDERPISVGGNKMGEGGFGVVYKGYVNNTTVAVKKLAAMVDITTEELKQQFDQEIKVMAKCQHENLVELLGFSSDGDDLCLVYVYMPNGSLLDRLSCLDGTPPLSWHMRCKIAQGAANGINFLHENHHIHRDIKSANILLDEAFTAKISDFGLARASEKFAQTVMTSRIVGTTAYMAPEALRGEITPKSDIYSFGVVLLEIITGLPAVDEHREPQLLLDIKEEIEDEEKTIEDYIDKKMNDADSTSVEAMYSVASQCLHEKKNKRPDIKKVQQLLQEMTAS

[3] = molecular target: T1, Interleukin-1 receptor-associated kinase 4 (Homo sapiens); conditions: at 1 µM
[4] = molecular target: Leucine-rich repeat serine/threonine-protein kinase 2 (Homo sapiens) (UniProt Q5S007); conditions: at 0.1 µM
Sequence of Leucine-rich repeat serine/threonine-protein kinase 2 (Homo sapiens) (Q5S007 whole entry): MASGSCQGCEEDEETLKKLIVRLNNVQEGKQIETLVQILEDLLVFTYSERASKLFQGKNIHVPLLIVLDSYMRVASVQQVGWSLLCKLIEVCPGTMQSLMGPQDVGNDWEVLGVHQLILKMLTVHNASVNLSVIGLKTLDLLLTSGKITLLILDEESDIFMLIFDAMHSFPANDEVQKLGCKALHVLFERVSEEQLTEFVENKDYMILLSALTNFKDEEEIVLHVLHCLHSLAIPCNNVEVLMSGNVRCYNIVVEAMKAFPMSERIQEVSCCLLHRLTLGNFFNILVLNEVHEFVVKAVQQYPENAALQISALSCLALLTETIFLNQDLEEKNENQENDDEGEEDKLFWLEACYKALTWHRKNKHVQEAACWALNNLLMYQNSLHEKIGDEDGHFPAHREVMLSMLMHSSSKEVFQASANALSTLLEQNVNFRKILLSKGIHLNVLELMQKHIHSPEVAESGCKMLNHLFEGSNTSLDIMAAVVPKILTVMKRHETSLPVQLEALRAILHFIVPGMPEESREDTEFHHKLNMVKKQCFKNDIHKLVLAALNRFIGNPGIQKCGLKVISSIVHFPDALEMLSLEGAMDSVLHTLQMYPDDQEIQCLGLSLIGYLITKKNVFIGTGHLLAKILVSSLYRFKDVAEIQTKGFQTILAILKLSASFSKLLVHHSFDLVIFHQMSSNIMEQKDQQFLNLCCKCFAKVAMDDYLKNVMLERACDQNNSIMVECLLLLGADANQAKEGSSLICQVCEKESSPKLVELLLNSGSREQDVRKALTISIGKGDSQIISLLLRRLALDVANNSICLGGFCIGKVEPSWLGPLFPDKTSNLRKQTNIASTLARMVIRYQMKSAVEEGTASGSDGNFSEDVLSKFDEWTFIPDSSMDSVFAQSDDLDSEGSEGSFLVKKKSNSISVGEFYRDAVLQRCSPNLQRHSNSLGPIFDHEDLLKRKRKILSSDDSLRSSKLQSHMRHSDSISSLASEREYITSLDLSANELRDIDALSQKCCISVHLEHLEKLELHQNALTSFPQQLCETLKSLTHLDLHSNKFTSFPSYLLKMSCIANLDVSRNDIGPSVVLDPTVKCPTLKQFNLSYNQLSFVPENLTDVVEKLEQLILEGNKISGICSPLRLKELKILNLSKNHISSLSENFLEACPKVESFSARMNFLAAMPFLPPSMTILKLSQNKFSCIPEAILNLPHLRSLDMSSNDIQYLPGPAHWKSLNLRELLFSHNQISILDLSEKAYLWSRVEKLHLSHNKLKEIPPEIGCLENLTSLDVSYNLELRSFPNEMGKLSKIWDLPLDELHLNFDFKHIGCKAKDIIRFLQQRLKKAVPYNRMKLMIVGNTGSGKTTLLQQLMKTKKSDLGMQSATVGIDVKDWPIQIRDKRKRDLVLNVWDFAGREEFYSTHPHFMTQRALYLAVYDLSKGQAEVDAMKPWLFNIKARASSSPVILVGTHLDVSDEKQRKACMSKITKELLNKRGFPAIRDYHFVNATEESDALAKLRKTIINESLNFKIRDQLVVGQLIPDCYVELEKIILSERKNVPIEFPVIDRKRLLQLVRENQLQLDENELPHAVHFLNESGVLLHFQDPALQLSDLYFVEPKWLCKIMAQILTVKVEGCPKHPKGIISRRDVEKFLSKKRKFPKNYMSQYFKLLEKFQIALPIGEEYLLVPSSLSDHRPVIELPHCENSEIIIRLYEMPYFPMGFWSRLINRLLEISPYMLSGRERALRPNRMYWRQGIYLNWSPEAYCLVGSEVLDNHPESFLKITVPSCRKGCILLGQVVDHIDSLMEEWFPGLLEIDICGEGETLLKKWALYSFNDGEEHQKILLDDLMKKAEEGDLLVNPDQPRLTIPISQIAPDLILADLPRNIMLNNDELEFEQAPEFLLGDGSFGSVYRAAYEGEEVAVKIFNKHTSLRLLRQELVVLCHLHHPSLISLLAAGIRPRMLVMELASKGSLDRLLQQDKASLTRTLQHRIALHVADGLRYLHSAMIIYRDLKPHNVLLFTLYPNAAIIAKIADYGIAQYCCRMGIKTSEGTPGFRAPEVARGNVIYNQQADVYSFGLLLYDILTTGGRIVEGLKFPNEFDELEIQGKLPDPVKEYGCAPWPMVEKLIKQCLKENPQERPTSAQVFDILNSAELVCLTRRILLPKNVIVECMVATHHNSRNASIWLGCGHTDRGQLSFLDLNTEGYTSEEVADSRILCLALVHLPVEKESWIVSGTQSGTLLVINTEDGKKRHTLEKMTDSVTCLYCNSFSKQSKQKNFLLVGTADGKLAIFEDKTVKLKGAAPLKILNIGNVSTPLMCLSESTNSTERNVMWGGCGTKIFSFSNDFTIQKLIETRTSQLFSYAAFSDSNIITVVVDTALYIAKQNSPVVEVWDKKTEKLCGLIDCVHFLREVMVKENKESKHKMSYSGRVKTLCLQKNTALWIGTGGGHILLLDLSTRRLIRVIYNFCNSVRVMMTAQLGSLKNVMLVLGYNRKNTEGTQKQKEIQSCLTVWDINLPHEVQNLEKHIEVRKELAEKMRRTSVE

[5] = molecular target: Leucine-rich repeat serine/threonine-protein kinase 2 (Homo sapiens) (UniProt Q5S007); conditions: at 1 µM
[6] = test system: Leucine-rich repeat serine/threonine-protein kinase 2 (Homo sapiens), Q5S007 [G2019S]; conditions: at 0.1 µM
Sequence of Leucine-rich repeat serine/threonine-protein kinase 2 (Homo sapiens), Q5S007 [G2019S] (Q5S007 whole entry G2019S): as the sequence (Q5S007 whole entry) above, with G2019S counted along it

[7] = test system: Leucine-rich repeat serine/threonine-protein kinase 2 (Homo sapiens), Q5S007 [G2019S]; conditions: at 1 µM

Sequence of RAF proto-oncogene serine/threonine-protein kinase (Homo sapiens) (P04049 whole entry): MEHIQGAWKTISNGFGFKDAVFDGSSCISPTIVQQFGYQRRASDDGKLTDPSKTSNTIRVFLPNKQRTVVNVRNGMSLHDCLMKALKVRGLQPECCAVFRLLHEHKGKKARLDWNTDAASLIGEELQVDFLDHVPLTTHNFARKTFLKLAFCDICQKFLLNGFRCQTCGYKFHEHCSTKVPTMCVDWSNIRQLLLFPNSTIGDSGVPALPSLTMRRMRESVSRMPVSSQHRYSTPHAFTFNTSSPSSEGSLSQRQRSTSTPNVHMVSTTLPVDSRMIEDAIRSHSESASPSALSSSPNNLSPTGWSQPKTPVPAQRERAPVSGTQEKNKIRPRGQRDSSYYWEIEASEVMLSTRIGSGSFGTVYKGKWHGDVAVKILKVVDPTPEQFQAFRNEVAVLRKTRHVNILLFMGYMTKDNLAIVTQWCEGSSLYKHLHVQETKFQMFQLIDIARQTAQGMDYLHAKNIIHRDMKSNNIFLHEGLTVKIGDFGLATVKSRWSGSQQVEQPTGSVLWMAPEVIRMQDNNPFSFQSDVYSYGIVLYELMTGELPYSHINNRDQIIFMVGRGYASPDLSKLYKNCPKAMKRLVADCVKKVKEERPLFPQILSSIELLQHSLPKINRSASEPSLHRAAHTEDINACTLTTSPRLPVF

Compound	inhibition [1]	inhibition [2]	inhibition [3]	inhibition [4]	inhibition [5]	inhibition [6]	inhibition [7]
CCS(=O)(=O)c1ccc(OC)c(Nc2ncc(-c3cccc(C(C)=O)c3)o2)c1	8.87%	-3.46%	1.19%	0.47%	4.65%	2.77%	11.8%
CNC(=O)c1ncccc1Nc1nc(Nc2cc3c(cc2OC)CCCN3C(=O)CN(C)C)nc2[nH]ccc12	-9.95%	-0.32%	2.65%	29.7%	26.6%	65.3%	64.5%
FC(F)(F)CNc1nccc(-c2cnn3ncccc23)n1	-1%	0.77%	1.21%	3.07%	8.2%	5.03%	9.11%
CC1=C(C(=O)Nc2ccc3[nH]nc(C)c3c2)C(c2ccc(C(F)(F)F)cc2)CC(=O)N1 (centres undefined)	-1.39%	-3.01%	1.5%	5.54%	21.3%	9.85%	49.5%
CN1CCC(n2cnc(-c3ccc(F)cc3)c2-c2ccnc(NCCO)n2)CC1	1.26%	-1.44%	1.47%	3.06%	4.49%	4.69%	5.35%
Nc1nccc(-c2c(-c3ccc(F)cc3)ncn2C2CCNCC2)n1	8.14% and -2.89%	3.05% and 0.88%	-1.58% and -0.23%	-1.76% and 1.62%	3.33% and 3.21%	0.34% and 3.78%	4.42% and 3.38%
CN1CCN(Cc2ccc(-c3cc4ncnc(Nc5ccc(OCc6cccc(F)c6)c(Cl)c5)c4s3)o2)CC1	-2.88% and 11.7%	0.28% and 1.52%	0.56% and 2.95%	2.03% and 2.75%	6.29% and 5.13%	4.59% and 4.9%	7.45% and 5.92%
COc1ccc2ncn(-c3cc(O[C@H](C)c4ccccc4C(F)(F)F)c(C(N)=O)s3)c2c1	0.1%	1.48%	0.87%	4.72%	15.9%	5.16%	31%
CNC(=O)c1cncc(/C=C/c2ccccc2C)c1	-2.68%	-0.44%	2%	3.81%	6.67%	4.65%	9.68%
OCCCNc1nccc(-c2c(-c3ccc(F)cc3)nn3cc(C(F)(F)F)ccc23)n1	-7.33%	-1.58%	1.48%	5.02%	7.46%	2.62%	7.85%
Nc1nonc1-c1nc2cnccc2n1C1CC1	5.43% and 2.92%	-0.18% and 2.38%	2.91% and 1.65%	8.81% and 0.08%	15.4% and 10.4%	13.3% and 5.33%	44.6% and 35%
N#Cc1ccc2c(-c3ccnc(NC4CC4)n3)c(-c3ccc(F)cc3)nn2c1	-2.54%	0.03%	-0.5%	2.1%	-2.22%	1.24%	-0.08%
NS(=O)(=O)c1ccc(N/N=C2\C(=O)Nc3ccc(C(=O)NCc4ccncc4)cc32)cc1	-3.37%	-2.46%	1.57%	5.05%	11.6%	6.07%	30.8%
N#Cc1cccc(Nc2ncc(-c3ccccc3)o2)c1	-0.15%	2.82%	0.78%	1.01%	2.11%	1.64%	4.25%
CS(=O)(=O)CCNCc1ccc(-c2ccc3ncnc(Nc4ccc(OCc5ccccc5)cc4)c3c2)o1	2.22%	1.54%	1.78%	3.3%	6.64%	2.93%	7.35%
O=C(O[C@H]1CN[C@H](C#Cc2cc3ncnc(Nc4ccc5c(cnn5Cc5ccccc5)c4)c3s2)C1)N1CCOCC1	-1.71%	-1.41%	-0.48%	1.16%	4.4%	3.12%	4.15%
Fc1ccc(Nc2nccc(-c3c(-c4ccc(C(F)(F)F)cc4)nn4ncccc34)n2)cc1F	1.86%	-4.78%	1.81%	5.42%	7.08%	5.93%	10.4%
CN(C)CCNC(=O)Nc1ccc(N(C)c2ccnc(Nc3ccc(CS(C)(=O)=O)cc3)n2)cc1	-0.82%	-4.3%	2.15%	4.46%	11.5%	6.1%	23%
CS(=O)(=O)CCNCc1ccoc1-c1ccc2ncnc(Nc3ccc(OCc4ccccc4)cc3)c2c1	-1.65%	0.62%	1.15%	1.37%	3.82%	2.44%	2.57%
COc1ccc(-c2nn3ncccc3c2-c2ccnc(Nc3ccc(F)c(F)c3)n2)cc1	-4.25%	-0.54%	1.76%	5.52%	9.6%	6.22%	7.92%
COc1cc(Nc2ncc(-c3ccccc3)o2)cc(OC)c1	-1.38%	2.03%	2.83%	0.94%	6.82%	2.33%	12.5%

Compound	inhibition [1]	inhibition [2]	inhibition [3]	inhibition [4]	inhibition [5]	inhibition [6]	inhibition [7]
COc1cc2c(cc1Nc1nc(Nc3cccc(F)c3C(N)=O)c3cc[nH]c3n1)N(C(=O)CN1CCN(C(C)C)CC1)CC2	-4.19%	-0.19%	-0.43%	25.8%	76.8%	41.5%	59.8%
COC(=O)Nc1nc2ccc(Oc3ccc(NC(=O)Nc4cc(C(F)(F)F)ccc4F)cc3)cc2s1	60.1%	1.94%	0.25%	17.4%	48.5%	9.18%	37.8%
O=C(O[C@H]1CN[C@H](C#Cc2cc3ncnc(Nc4ccc(OCc5cccc(F)c5)c(Cl)c4)c3s2)C1)N1CCOCC1	0.51%	1.13%	2.48%	2.8%	7.32%	4.61%	8.39%
CNC(=O)c1sc(-n2cnc3cc(OC)c(OC)cc32)cc1OCc1ccccc1C(F)(F)F	0.72%	2.12%	1.97%	2.86%	9.7%	3.5%	7.21%
Cc1ccc(-c2cc3c(NC(=O)C4CC4)ncnc3o2)cc1	-2.51%	-1.3%	2.26%	9.7%	12.2%	9.7%	16.6%
COc1cc(N2CCN(C(C)C)CC2)ccc1Nc1nc(Nc2cccc3ncccc23)c2cc[nH]c2n1	10.1%	5.39%	-0.29%	13%	23.2%	24.5%	63%
COC(=O)Nc1nc2cc(Oc3ccc(NC(=O)Nc4ccccc4)cc3)ccc2[nH]1	17.3%	2.38%	0.86%	3.5%	6.86%	3.61%	4.1%
NS(=O)(=O)c1cccc(N/C=C2\C(=O)Nc3ccccc32)c1	2.59%	2.9%	2.37%	3.41%	15.8%	6.57%	34%
CCCNc1cccc(-n2ncc3c(N/N=C/c4ccncc4)ncnc32)c1	-3.81%	2.03%	0.71%	3.27%	12.2%	5.55%	37.8%
Cc1cc(O)cc(C)c1/C=C/c1cncc(C(=O)OC(C)(C)C)c1	-0.4%	3.06%	1.36%	6.27%	9.43%	6.75%	10.9%
Cn1c(-c2nonc2N)nc2cnccc21	8.87%	3.47%	1.21%	2.89%	10.6%	4.16%	20.5%
O=C(Nc1n[nH]c2nnc(-c3cccnc3)cc12)C1CC1	-3.13%	-0.42%	-0.13%	0.99%	4.69%	2.42%	5.79%
CN1CCC(C(=O)Nc2n[nH]c3nc(-c4ccc(O)cc4)c(Br)cc23)CC1	2.83% and -8.49%	3.04% and 2.37%	2.24% and 1.33%	-2.84% and -1.67%	2.03% and 7.36%	-0.31% and 1.49%	4.77% and 5.48%
CN(c1ccc(NC(=O)NCCN2CCOCC2)cc1)c1ccnc(Nc2ccc(CS(C)(=O)=O)cc2)n1	7.58%	-5.94%	1.07%	2.79%	9.85%	2.66%	14.7%
CCN1CCC(C(=O)Nc2n[nH]c3nnc(-c4cccc(F)c4F)cc23)CC1	-2.59%	0.27%	0.13%	1.99%	3.27%	2.15%	1.7%
Fc1cccc(COc2ccc(Nc3ncncc3C#Cc3ccccc3)cc2Cl)c1	5.17%	0.71%	2.43%	3.65%	7.01%	4.05%	6.17%
NS(=O)(=O)c1ccc(N/N=C2\C(=O)Nc3cccc(CCc4ccncc4)c32)cc1	-2.61%	-0.38%	0.01%	6.21%	9.58%	8.14%	12.9%
COc1ccc(Nc2ncc(-c3ccccc3)o2)cc1OC	3.96%	2.27%	2.28%	1.05%	13.2%	3.5%	22.9%
Cc1c2ccc(N(C)c3ccnc(Nc4cccc(S(N)(=O)=O)c4)n3)cc2nn1C	41%	4.14%	3.25%	0.45%	9.99%	1.58%	12.6%
Cc1nnc(-c2cccc(-c3ccc(C(=O)NCC4CC4)cc3)c2)o1	1.67%	-1.48%	2.66%	3.32%	5.55%	4.33%	7.83%
COc1ccccc1-c1cc(/C=C2\C(=O)Nc3ncc(Br)cc32)cc(Br)c1O	-9.49%	2.4%	1.85%	7.41%	17.6%	13.5%	55.3%

Compound	inhibition [1]	inhibition [2]	inhibition [3]	inhibition [4]	inhibition [5]	inhibition [6]	inhibition [7]
CC1=C(C(=O)Nc2ccc3[nH]ncc3c2)C(c2ccc(F)cc2)N=C(c2ccc(C(F)(F)F)nc2)N1 (centres undefined)	-4.26%	-2.11%	0.95%	2.81%	7.24%	5.04%	26%
O=C1Nc2ccccc2/C1=C1\CCc2cc(O)ccc21	-4.27%	0.67%	5.31%	17.6%	66.3%	22.1%	63.6%
c1ccc(-c2n[nH]cc2-c2ccnc(-c3ccc(OCCn4ccnc4)cc3)c2)nc1	-2.1%	4.92%	0.82%	0.79%	7.44%	3.12%	14.5%
Cc1cc(O)cc(C)c1/C=C/c1cncc(C(N)=O)c1	5.31%	-1.86%	0.71%	1.8%	6.26%	3.18%	13.3%
CCn1c(-c2nonc2N)nc2cncc(C(=O)NCCNC)c21	0.85%	2.49%	3.05%	6.11%	28.8%	13%	51.8%
COc1cccc(Nc2nccc(-c3cnn4ncccc34)n2)c1	-1.47%	0.48%	11.1%	9.98%	21.1%	13.3%	54.8%
COc1cccc(-n2ncc3c(N/N=C/c4ccc(C(=O)NCCN(C)C)cc4)ncnc32)c1	1.13%	-3.06%	1.87%	8.48%	17.2%	12.5%	49.6%
NC(=O)c1ccc2c(-c3ccnc(NCCCO)n3)c(-c3ccc(F)cc3)nn2c1	-4.3%	1.46%	2.22%	5.47%	7.44%	6.54%	9.18%
CC1(C)CC(n2cnc(-c3ccc(F)cc3)c2-c2ccnc(N)n2)CC(C)(C)N1	2.12%	4.73%	0.49%	0.31%	5.05%	2.37%	6.19%
CS(=O)(=O)CCNCc1ccc(-c2ccc3ncnc(Nc4ccc(OCc5cccc(C(F)(F)F)c5)cc4)c3c2)o1	-2.29%	2.1%	3.11%	1.61%	5.55%	4.24%	7.8%
Nc1ncnc2occ(-c3ccc(NC(=O)Nc4cc(C(F)(F)F)ccc4F)cc3)c12	-6.08% and -5.86%	-1.81% and -1.2%	1.77% and -0.37%	13.6% and 6.55%	18.1% and 19.4%	8.38% and 6.37%	35.4% and 28.6%
CCS(=O)(=O)c1ccc(OC)c(Nc2ncc(-c3cccc(F)c3)o2)c1	-3.37%	2.36%	5.42%	2.2%	14.5%	6.1%	27.9%
COc1c(C(N)=O)cc(-c2ccc(Cl)cc2)cc1-c1ccc(S(N)(=O)=O)cc1	1.44%	1.96%	1.85%	-0.34%	6.11%	3.53%	9.4%
CS(=O)(=O)Nc1ccc(-c2cc(-c3ccccc3)cc(C(N)=O)c2N)cc1	-4.37%	0.55%	1.37%	1.64%	4.15%	3.87%	5.66%
c1cnn2ncc(-c3ccnc(NCCCN4CCOCC4)n3)c2c1	-5.16%	2.04%	1.39%	1.69%	1.57%	2.1%	5.03%
CS(=O)(=O)Nc1ccc(-c2ccc3c(NC(=O)C4CC4)n[nH]c3c2)cc1	5.45%	-4.64%	1.75%	9.03%	5.46%	9.88%	15.1%
CC(C)c1ccc(-c2cc(-c3c[nH]nc3-c3ccccn3)ccn2)cc1	1.4%	1.27%	0.36%	2.9%	4.8%	1.2%	7.15%
CCOc1ccc2c(-c3ccnc(Nc4cc(OC)cc(C(F)(F)F)c4)n3)cnn2n1	-1.65%	-3.8%	0.63%	1.55%	5.25%	3.62%	12.8%
COc1cc(N2CCN(C(C)C)CC2)ccc1Nc1nc(Nc2cccc(F)c2C(=O)O)c2cc[nH]c2n1	0.19%	2.04%	2.25%	6.61%	16.3%	19%	59.3%
O=C(O[C@H]1CN[C@H](C#Cc2cc3ncnc(Nc4ccc5c(ccn5Cc5cc(F)ccc5F)c4)c3s2)C1)N1CCOCC1	-3.01%	3.45%	2.43%	3.48%	6.3%	3.23%	5.91%
